Screening data from PubChem BioAssay.
TLR4 MyD88 comp: inhibitors of human TLR4-MyD88 binding. AID 861. HeLa CL3-4 TLR4/MyD88 BLA complementation, FRET ratio. inhibition, % at 8.4 µM. O00206+Q99836. 200,000 tested, 0.18% active; in the data active means inhibition above about 25%;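 further: 0% = vehicle and 100% = reference inhibitor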
NPR1 activator: GC-A (human) enzyme activation; AID 1671463; activation, % at 10 µM; P16066; 370,000 tested, 0.14% active; HEK293 GC-A cells, cGMP TR-FRET, EC30 ANP; 0% at EC30 ANP, 100% saturating ANP; in the data active means activation above about 40%
TLR9-MyD88 block: TLR9-MyD88 interaction inhibition | CHO BLA complementation TLR9-MyD88, CCF4 FRET ratio | inhibition, % at 4.98 µM | 340,000 tested, 0.21% active | AID 504734;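 active means inhibition above the mean over all tested compounds plus 3 SD, cut at about 21% in these data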;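 further: 0% = DMSO only wells and 100% = clavulanate BLA inhibitor control wells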
NOD2 RIPK2 PPI: blocks binding of human NOD2 to RIPK2; 360,000 tested, 0.38% active; inhibition, % at 4.98 µM; CHO BLA complementation NOD2-RIPK2, CCF4 ratio; in the data active means inhibition above about 21%;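 further: 0% = vehicle only and 100% = reference blocker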
NPR2 activator: GC-B (human) receptor activation; P20594; HEK293-GC-B cells, CNP EC30, cGMP TR-FRET; 0% at EC30 CNP, 100% saturating CNP; activation, % at 10 µM; 370,000 tested, 0.11% active;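 active means activation at 10 µM reaching about 35% in either raw or pattern-adjusted values, limit read from the data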
Neddylation inh: cullin neddylation inhibition. inhibition, % at 25 µM. 360,000 tested, 0.58% active. AID 651699. TR-FRET cullin neddylation, biochemical. P61081+Q13564; in the data active means inhibition above about 36%
Target sequence (P61081 whole entry, looked up): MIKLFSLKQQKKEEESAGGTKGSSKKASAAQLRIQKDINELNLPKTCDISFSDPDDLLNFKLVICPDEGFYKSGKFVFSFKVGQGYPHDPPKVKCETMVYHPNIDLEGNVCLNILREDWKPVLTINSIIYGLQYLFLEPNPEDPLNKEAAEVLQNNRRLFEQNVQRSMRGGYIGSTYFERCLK
Target sequence (Q13564 whole entry, looked up): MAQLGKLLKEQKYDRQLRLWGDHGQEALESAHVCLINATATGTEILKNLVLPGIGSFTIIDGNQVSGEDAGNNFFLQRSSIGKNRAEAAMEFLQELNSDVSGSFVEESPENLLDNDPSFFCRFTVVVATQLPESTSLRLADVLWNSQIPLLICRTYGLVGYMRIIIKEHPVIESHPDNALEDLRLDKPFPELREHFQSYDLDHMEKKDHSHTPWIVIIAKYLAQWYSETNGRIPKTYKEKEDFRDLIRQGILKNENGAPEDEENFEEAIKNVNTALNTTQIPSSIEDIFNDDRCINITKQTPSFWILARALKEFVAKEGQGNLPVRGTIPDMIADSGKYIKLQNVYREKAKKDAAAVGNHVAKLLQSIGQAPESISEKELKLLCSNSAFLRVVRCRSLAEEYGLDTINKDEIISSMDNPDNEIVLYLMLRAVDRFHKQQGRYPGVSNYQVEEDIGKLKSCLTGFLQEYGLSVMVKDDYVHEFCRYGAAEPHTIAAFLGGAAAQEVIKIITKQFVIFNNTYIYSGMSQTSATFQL
TLR4 MyD88 cnf: TLR4-MyD88 interaction inhibition confirmed | shares compounds with TLR4 MyD88 comp | HeLa CL3-4 BLA complementation, CCF4 FRET ratio | inhibition, % at 8.4 µM | 350 tested, 50% active | AID 941;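 active means mean inhibition across three repeat runs above about 25% carried over from the earlier screen, limit read from the data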;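 further: plate controls were DMSO only for no effect and clavulanic acid blocking BLA at full dose for full effect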
BLA inh HeLa: inhibits beta-lactamase activity, counter-screen to TLR4-MyD88 binding inhibitors. shares compounds with TLR4 MyD88 comp. HeLa BLA reporter, CCF4 FRET ratio. inhibition, % at 8.4 µM. 350 tested, 63% active. AID 1237;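 active means mean inhibition over three repeats above about 26% taken from the earlier screen, limit read from the data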;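 further: HeLa cells stably expressing beta-lactamase reporter as counterscreen for TLR4-MyD88 inhibitors; 0% = DMSO and 100% = clavulanic acid full inhibition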
TLR9-MyD88 conf: confirmation of human TLR9-MyD88 binding inhibitors. inhibition, % at 4.98 µM. shares compounds with TLR9-MyD88 block. CHO TLR9/MyD88 BLA complementation, CCF4 FRET ratio. 680 tested, 51% active. AID 540250;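 active means mean inhibition across three repeats above about 21% taken from the earlier screen, limit read from the data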;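 further: blue over green emission ratio reports constitutive TLR9 MyD88 association via BLA complementation; 0% = DMSO vehicle wells and 100% = clavulanate BLA inhibitor wells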
BLA counter: counter-screen for TLR9-MyD88 inhibitors: non-selective beta-lactamase inhibitors. AID 540251. inhibition, % at 4.98 µM. shares compounds with TLR9-MyD88 block. 680 tested, 7% active. CHO-BLA cells, CCF4 FRET ratio, BLA reporter;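 active means mean inhibition above a 50% cutoff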;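 further: counterscreen of TLR9-MyD88 hits on CMV-driven BLA in CHO-K1 cells; 0% = DMSO alone and 100% = clavulanate blocking BLA; higher means less blue over green ratio so more BLA blockade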
TLR9 CHO tox: counter-screen for TLR9-MyD88 inhibitors: cytotoxicity in CHO cells; luminescence; shares compounds with TLR9-MyD88 block; inhibition, % at 4.98 µM; 680 tested, 39% active; in the data active means inhibition above about 11%
An asterisk follows results filed as active; nt = no result given. Only some compounds are listed: those with a hit (about 1.2% of all), similar ones and a draw of the others.

SMILES | TLR4 MyD88 comp | NPR1 activator | TLR9-MyD88 block | NOD2 RIPK2 PPI | NPR2 activator | Neddylation inh | TLR4 MyD88 cnf | BLA inh HeLa | TLR9-MyD88 conf | BLA counter | TLR9 CHO tox
COc1ccc(CN2C(=O)N3Cc4ccc(C)cc4C3CS2(=O)=O)cc1 (configuration not stated) | nt | 1 | nt | nt | 4 | nt | nt | nt | nt | nt | nt
O=C(CSc1nnc(CNC(=O)c2c(F)cccc2F)o1)NCc1ccc2c(c1)OCO2 | nt | -2 | -3 | 1 | 4 | -2 | nt | nt | nt | nt | nt
CC1(C)CC(=O)C(C(C2=C(O)CC(C)(C)CC2=O)c2cccs2)C(=O)C1 (configuration not stated) | 25* | nt | -1 | -1 | nt | 8 | 2 | -11 | nt | nt | nt
Cc1ccc(S(=O)(=O)Nc2cc(C(F)(F)F)ccc2N2CCOCC2)cc1C | 70* | -7 | 6 | -7 | -13 | -4 | -1 | 1 | nt | nt | nt
COc1ccc(CS(=O)(=O)/C(Cl)=C(/Cl)C(=O)Nc2ccc(OC)nc2)cc1 | 25* | nt | 31* | 73* | nt | 0 | 22 | 14 | 32* | 24 | 100*
COc1ccc(C(=O)c2sc3nc(-c4ccccc4)ccc3c2N)cc1OC | 36* | 3 | 33* | 15 | -4 | 29 | 38* | 57* | 43* | 38 | 9
O=[N+]([O-])c1ccc(N/N=C/c2c[nH]c3ccccc23)c(S(=O)(=O)Nc2ccc(Cl)cc2)c1 | 57* | -1 | 3 | -4 | -5 | -45 | 43* | 65* | nt | nt | nt
O=C(Nc1cccc(Cl)c1)OC1CCC12CCC(c1ccccc1)CC2 (configuration not stated) | nt | 6 | nt | nt | -17 | nt | nt | nt | nt | nt | nt
COC(=O)C1=C(C)N(C)C(=NCC2CC2)NC1CCc1ccccc1 (configuration not stated) | nt | -1 | nt | nt | -6 | nt | nt | nt | nt | nt | nt
OCCNc1c2ccccc2nc2c(F)c(F)c(F)c(F)c12 | 69* | -10 | 32* | 2 | -6 | nt | 84* | 107* | 43* | 49 | 82*
COc1ccccc1NS(=O)(=O)c1cc([N+](=O)[O-])ccc1N/N=C/c1c(C)[nH]c2ccccc12 | 36* | -4 | 11 | 17 | -8 | -20 | 22 | 45* | nt | nt | nt
Cc1ccc(NC(=O)/C(C#N)=C/c2cn(CC(=O)NCc3ccco3)c3ccccc23)cc1C | 60* | -3 | 36* | -18 | -1 | nt | 54* | 80* | 7 | 14 | 28*
Nc1ccc2c(c1)C/C(=C/c1ccco1)C2=O | 32* | -8 | 24* | 13 | -2 | 19 | 26* | 55* | 23* | 30 | 7
O[C@H](COc1ccc(Cl)cc1)CN1CCC(C(O)(c2ccccc2)c2ccccc2)CC1 | nt | -12 | nt | nt | -4 | nt | nt | nt | nt | nt | nt
CC(C)Oc1ccc(C(=O)/C=C2/C(=O)Nc3ccccc32)cc1 | nt | 9 | 6 | 19 | 2 | 4 | nt | nt | nt | nt | nt
O=C(NC(Cc1ccccc1)C(=O)Oc1ccc2c(C(F)(F)F)cc(=O)oc2c1)OCc1ccccc1 (configuration not stated) | 39* | nt | 59* | 71* | nt | nt | 32* | 67* | 34* | 44 | 2
CC(=O)C1=C(C)NC(SCC(=O)c2ccc(-c3ccccc3)cc2)=C(C#N)C1c1cccnc1 (configuration not stated) | 31* | nt | nt | nt | nt | nt | 20 | 36* | nt | nt | nt
CCN(CC)c1ccc2cc(NC(=O)CCC(=O)O)c(=O)oc2c1 | 58* | 3 | 68* | 79* | -4 | nt | 61* | 83* | 50* | 57* | 1
O=C(Cn1nnc(-c2ccccc2)n1)Nc1ccccc1N1CCOCC1 | -4 | -2 | -6 | -11 | 0 | -3 | nt | nt | nt | nt | nt
COc1cccc(C(=O)N[C@H](C(=O)N2CCC[C@H]2C(=O)NC2CCCC2)C2CCCCC2)c1 | nt | 2 | nt | nt | 0 | nt | nt | nt | nt | nt | nt
S=c1sc2c(Cl)ncnc2n1-c1ccccc1 | 52* | -43 | 29* | 54* | -15 | 2 | 47* | 26* | 26* | 15 | 25*
C[C@H](O)[C@@H]1CN2CCc3c([nH]c4cccc(-c5ccccc5)c34)[C@@H]2C[C@@H]1N(C)C(=O)C1CCCCC1 | nt | 6 | nt | nt | 6 | nt | nt | nt | nt | nt | nt
NC(=O)C1=CN([C@@H]2O[C@H](COP(=O)(O)OP(=O)(O)OC[C@H]3O[C@@H](n4cnc5c(N)ncnc54)[C@H](O)[C@@H]3O)[C@@H](O)[C@H]2O)C=CC1 | nt | 0 | nt | nt | -1 | nt | nt | nt | nt | nt | nt
Cn1c(SCC2CCC2)nnc1-c1ccco1 | nt | 4 | nt | nt | -2 | nt | nt | nt | nt | nt | nt
Cc1ccc([C@@H]2C[C@H]3[C@@H](CN2S(=O)(=O)c2ccc(Cl)cc2)C(=O)C[C@@H](c2ccc(Cl)cc2)N3S(=O)(=O)c2ccccc2C)cc1 | nt | 0 | -1 | -3 | 6 | -3 | nt | nt | nt | nt | nt
SMILES | TLR4 MyD88 comp | NPR1 activator | TLR9-MyD88 block | NOD2 RIPK2 PPI | NPR2 activator | Neddylation inh | TLR4 MyD88 cnf | BLA inh HeLa | TLR9-MyD88 conf | BLA counter | TLR9 CHO tox
CCCN1C(=O)S/C(=C\c2ccc(N3CCOCC3)cc2C)C1=O | -10 | nt | nt | nt | nt | nt | nt | nt | nt | nt | nt
CCN(CC)c1ccc(/C=C(/C#N)c2nc3ccc(C)cc3[nH]2)c(OC(C)C)c1 | 35* | nt | 23* | 34* | nt | -235 | 13 | 36* | 21* | 21 | 5
CC(=O)Nc1sc(/C(C#N)=C\c2cccc(Cl)c2)nc1-c1ccc(C)cc1 | 31* | 31 | 32* | 20 | 3 | 32 | 86* | 112* | 80* | 81* | 2
Fc1ccc(C2=CC(c3ccc(Br)o3)n3ncnc3N2)cc1 (configuration not stated) | 28* | nt | 25* | 22* | nt | 19 | 7 | 26* | 15 | 19 | 3
C=CCN1[C@H](CO)[C@H](c2ccc(C#CC3(O)CCCC3)cc2)[C@@H]1C#N | nt | -1 | nt | nt | -4 | nt | nt | nt | nt | nt | nt
O=[N+]([O-])c1ccc(Cn2ccc3ccc(-c4ccc5ccn(Cc6ccccc6)c5c4)cc32)cc1 | nt | 0 | nt | nt | 1 | nt | nt | nt | nt | nt | nt
CC(C)C(=O)Nc1cccc(-c2nc3ccccc3o2)c1 | 26* | 8 | -11 | 3 | 3 | nt | -4 | -5 | nt | nt | nt
